PubChem BioAssay (NCI)
Compounds without any hit were thinned out: in the full panel of roughly 79,000, 15% have a hit. Unmarked numbers belong to inactive results. Active and inactive are the calls of the source. No stated cut-off is given here; in the data, active means growth inhibition above about 70%; inactive means the rest.

How the values were obtained:
[1] = NCI Yeast Anticancer Drug Screen. Data for the wt1 strain (AID 149);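 further: 0% = growth of vehicle-treated wt1 cultures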; conditions: S. cerevisiae wt1 strain (SPY 50644) growth inhibition, hits give high values
Summary of the method: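 Yeast wt1 strain exposed to compounds; growth inhibition measured relative to vehicle-treated controls.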

[2] = NCI Yeast Anticancer Drug Screen. Data for the rad50EPP+ strain (AID 151);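 further: 0% = growth of vehicle-treated control cultures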; conditions: S. cerevisiae rad50 mutant strain, hits give high values
Summary of the method: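 Growth inhibition read against vehicle controls in rad50EPP+ yeast, a strain altered in DNA damage repair, after compound exposure.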

[3] = NCI Yeast Anticancer Drug Screen. Data for the mgt1 strain (AID 153); conditions: S. cerevisiae mgt1 mutant growth inhibition, hits give high values
Summary of the method: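 mgt1 yeast grown with test compound; read-out is growth inhibition versus vehicle-treated cultures.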

[4] = NCI Yeast Anticancer Drug Screen. Data for the rad50 strain (AID 155);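 further: 0% = growth of vehicle-only cultures of the same strain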; conditions: S. cerevisiae rad50 strain growth inhibition, hits give high values
Summary of the method: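 Yeast carrying a defined DNA repair defect were exposed to test compounds, and growth was compared with vehicle-treated controls to give percent inhibition.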

[5] = NCI Yeast Anticancer Drug Screen. Data for the mec2-1 strain (AID 157); conditions: S. cerevisiae mec2-1 strain, hits give high values
Summary of the method: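 Yeast mec2-1 mutant treated with compound. Readout: growth inhibition vs vehicle controls.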

[6] = NCI Yeast Anticancer Drug Screen. Data for the rad14 strain (AID 159);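 further: 0% = growth of vehicle-treated control cultures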; conditions: S. cerevisiae rad14 strain growth inhibition, hits give high values
Summary of the method: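 Yeast cells carrying a defined DNA-repair defect were exposed to compounds, and growth inhibition was calculated relative to vehicle-treated control cultures.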

[7] = NCI Yeast Anticancer Drug Screen. Data for the sgs1 mgt1 strain (AID 161);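 further: 0% = growth of cultures given vehicle only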; conditions: S. cerevisiae sgs1 mgt1 strain, hits give high values
Summary of the method: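 Mutant yeast exposed to compound; growth scored against vehicle-only wells.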

[8] = NCI Yeast Anticancer Drug Screen. Data for the CLN2oe strain (AID 163);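 further: 0% = growth of vehicle-only control cultures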; conditions: S. cerevisiae CLN2oe strain, hits give high values
Summary of the method: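 Read-out: yeast growth inhibition, expressed relative to vehicle-only controls. The strain bears an engineered cell-cycle alteration.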

[9] = NCI Yeast Anticancer Drug Screen. Data for the cln2 rad14 strain (AID 165);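 further: 0% = growth equal to vehicle treated cultures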; conditions: S. cerevisiae cln2 rad14 strain, hits give high values
Summary of the method: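 cln2 rad14 yeast strain; compound exposure; growth inhibition read vs vehicle controls.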

[10] = NCI Yeast Anticancer Drug Screen. Data for the bub3 strain (AID 167); conditions: S. cerevisiae bub3 mutant strain, hits give high values
Summary of the method: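 Compounds were applied to a genetically altered yeast strain carrying a cell-cycle control defect. Growth inhibition was scored against vehicle-treated controls.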

[11] = NCI Yeast Anticancer Drug Screen. Data for the wt2 strain (AID 169);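 further: 0% = growth of vehicle-treated yeast cultures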; conditions: S. cerevisiae wt2 strain growth inhibition, hits give high values
Summary of the method: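 Read-out: growth inhibition versus vehicle-treated control cultures after compound exposure of the yeast strain.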

[12] = NCI Yeast Anticancer Drug Screen. Data for the mlh1 strain (AID 171);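 further: 0% = growth of vehicle-treated control cultures of the same strain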; conditions: S. cerevisiae mlh1 strain growth inhibition, hits give high values
Summary of the method: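 Read-out: growth inhibition versus vehicle controls. Strain: engineered yeast with a defined DNA repair or cell cycle defect, compound-treated.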

[13] = NCI Yeast Anticancer Drug Screen. Data for the sgs1 strain (AID 173);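 further: 0% = growth of vehicle-only control cultures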; conditions: S. cerevisiae sgs1 mutant, hits give high values
Summary of the method: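 Read-out: yeast growth inhibition relative to vehicle controls, following compound exposure of a strain with a defined DNA repair/cell cycle alteration.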

[14] = NCI Yeast Anticancer Drug Screen. Data for the mlh1 rad18 strain (AID 175); conditions: S. cerevisiae mlh1 rad18 strain growth inhibition, hits give high values
Summary of the method: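 Yeast w/ defined DNA-repair lesions; compound exposure; growth vs vehicle controls → % inhibition.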

[15] = NCI Yeast Anticancer Drug Screen. Data for the rad18 strain (AID 177); conditions: S. cerevisiae rad18 mutant growth inhibition, hits give high values
Summary of the method: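 Readout: growth inhibition vs vehicle controls. Cells: genetically altered yeast strain, DNA repair defect.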

[16] = at 5.0 µM (retest, dose inferred, filed as 0.5)
[17] = at 50.0 µM (retest, dose inferred, filed as 5.0)

O=C(CCSC1=NCCCN1)c1ccc(F)cc1
growth inhibition ([1]; at 1.2 µM): -43%
growth inhibition ([1]; at 3.7 µM): -61%
growth inhibition ([1]; at 11.0 µM): -101%
growth inhibition ([1]; at 33.0 µM): 15%
growth inhibition ([1]; at 100.0 µM): 98% (active)
growth inhibition ([2]; at 1.2 µM): -75%
growth inhibition ([2]; at 3.7 µM): -100%
growth inhibition ([2]; at 11.0 µM): -54%
growth inhibition ([2]; at 33.0 µM): 37%
growth inhibition ([2]; at 100.0 µM): 98% (active)
growth inhibition ([3]; at 1.2 µM): -59%
growth inhibition ([3]; at 3.7 µM): -59%
growth inhibition ([3]; at 11.0 µM): -52%
growth inhibition ([3]; at 33.0 µM): -3%
growth inhibition ([3]; at 100.0 µM): 99% (active)
growth inhibition ([4]; at 1.2 µM): -21%
growth inhibition ([4]; at 3.7 µM): -40%
growth inhibition [4, 16]: 24%
growth inhibition ([4]; at 11.0 µM): -34%
growth inhibition ([4]; at 33.0 µM): -34%
growth inhibition [4, 17]: 69%
growth inhibition ([4]; at 50.0 µM): 4.9%
growth inhibition ([4]; at 100.0 µM): 96% (active)
growth inhibition ([5]; at 1.2 µM): -15%
growth inhibition ([5]; at 3.7 µM): 3%
growth inhibition [5, 16]: 17%
growth inhibition ([5]; at 11.0 µM): -52%
growth inhibition ([5]; at 33.0 µM): 55%
growth inhibition [5, 17]: 75% (active)
growth inhibition ([5]; at 50.0 µM): 94.3% (active)
growth inhibition ([5]; at 100.0 µM): 100% (active)
growth inhibition ([6]; at 1.2 µM): -19%
growth inhibition ([6]; at 3.7 µM): -50%
growth inhibition ([6]; at 11.0 µM): -54%
growth inhibition ([6]; at 33.0 µM): 23%
growth inhibition ([6]; at 100.0 µM): 99% (active)
growth inhibition [7, 16]: 6%
growth inhibition [7, 17]: 93% (active)
growth inhibition ([7]; at 50.0 µM): 91% (active)
growth inhibition ([8]; at 1.2 µM): -6%
growth inhibition ([8]; at 3.7 µM): -7%
growth inhibition ([8]; at 11.0 µM): -24%
growth inhibition ([8]; at 33.0 µM): 14%
growth inhibition ([8]; at 100.0 µM): 98% (active)
growth inhibition [9, 16]: -3%
growth inhibition [9, 17]: 13%
growth inhibition ([9]; at 50.0 µM): 25.6%
growth inhibition ([10]; at 1.2 µM): -22%
growth inhibition ([10]; at 3.7 µM): -17%
growth inhibition [10, 16]: 12%
growth inhibition ([10]; at 11.0 µM): -23%
growth inhibition ([10]; at 33.0 µM): -26%
growth inhibition [10, 17]: 79% (active)
growth inhibition ([10]; at 50.0 µM): 91.2% (active)
growth inhibition ([10]; at 100.0 µM): 68%
growth inhibition ([11]; at 1.2 µM): -12%
growth inhibition ([11]; at 3.7 µM): -13%
growth inhibition ([11]; at 11.0 µM): -5%
growth inhibition ([11]; at 33.0 µM): 34%
growth inhibition ([11]; at 100.0 µM): 99% (active)
growth inhibition ([12]; at 1.2 µM): -32%
growth inhibition ([12]; at 3.7 µM): -73%
growth inhibition ([12]; at 11.0 µM): -23%
growth inhibition ([12]; at 33.0 µM): -13%
growth inhibition ([12]; at 100.0 µM): 98% (active)
growth inhibition ([13]; at 1.2 µM): -41%
growth inhibition ([13]; at 3.7 µM): -52%
growth inhibition ([13]; at 11.0 µM): -58%
growth inhibition ([13]; at 33.0 µM): -29%
growth inhibition ([13]; at 100.0 µM): 99% (active)
growth inhibition [14, 16]: 24%
growth inhibition [14, 17]: 48%
growth inhibition ([14]; at 50.0 µM): 14.9%
growth inhibition ([15]; at 1.2 µM): -13%
growth inhibition ([15]; at 3.7 µM): -23%
growth inhibition ([15]; at 11.0 µM): -22%
growth inhibition ([15]; at 33.0 µM): 21%
growth inhibition ([15]; at 100.0 µM): 96% (active)
